Screens (PubChem BioAssay)
Only some compounds are listed: those with a hit (about 6.6% of all), similar ones and a draw of the others.
HT1080NT lethal: kills 2HG-producing HT-1080-NT fibrosarcoma cells. Potency, µM (highest dose often 46.1 µM), inactives show top-dose activity, negative = less viability, hits mostly cytotoxic. HT-1080-NT fibrosarcoma viability, CellTiter-Glo ATP luminescence, 48 h. actives 1.6% (n = 360,000);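 also: NT is the 2HG producing partner of a matched IDH1 knockdown line; 0% = DMSO-treated cells and -100% = media-only wells without cells; nearly all actives have a fitted effect of over 55% in size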
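750 cells/well, RPMI + 5% FBS; 2 h settle, compound pin-transfer, 48 h at 37 degrees C. CellTiter-Glo 10 min RT, luminescence. Normalized to DMSO and media-only wells.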
HepG2 tox: counter-screen for TGF-b inhibitors: cytotoxicity in HepG2 cells | Potency, µM (top dose mostly 46.1 µM), without a hit: at the highest dose activity change, negative = cytotoxicity, usual class: cytotoxic | actives 0.76% (n = 410,000) | HepG2 CAGA-GFP viability, ATP luminescence, 18 h
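HepG2 CAGA-GFP cells (1000/well, DMEM with 1% FBS) received compound, then TGF-beta at 500 pg/mL final, and were incubated 18 hours at 37 degrees C. Viability was read by CellTiter-Glo luminescence. Media-only wells were set as complete cell-killing and DMSO as no toxicity.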
KB-3-1 cytotox: KB-3-1 parental cell cytotoxicity. KB-3-1 viability, CellTiter-Glo ATP luminescence, 72 h. Potency, µM (highest dose often 46.1 µM), hits mostly cytotoxic. actives 1.4% (n = 400,000); also: % is scaled to controls: 0 for no effect and ±100 for the full control effect; nearly all actives have a fitted effect of over 60% in size
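Using CellTiter-Glo luminescence, growth of non-resistant KB-3-1 adenocarcinoma cells is assessed 72 h after pin-tool compound addition at 37 °C. Normalized responses across the concentration series yield fitted curves.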
TGFb SMAD3 inh: inhibitors of TGF-b signaling; actives 1.2% (n = 410,000); HepG2 CAGA-GFP TGF-b/SMAD3 reporter, GFP fluorescence, 18 h; TGF-beta stimulated, 500 pg/mL final; Potency, µM (highest dose often 46.1 µM), for the others: top-dose activity, negative = inhibition, usual class: inhibitors; also: % is scaled to controls: 0 for no effect and ±100 for the full control effect; nearly all actives have a fitted effect of over 65% in size
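Per well, imaged GFP fluorescence of HEPG2 CAGA-GFP cells gives the signal; cells get compound, then TGF-beta (500 pg/mL final), 18 h at 37 degrees C; %Activity versus -TGF-beta and +DMSO controls.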
HT1080 IDH1KD tx: kills HT-1080 cells with IDH1 knockdown. HT-1080 IDH1 knockdown viability, ATP luminescence, 48 h. Potency, µM (titrated, usually from 46.1 µM), inactives show at the highest dose activity, negative = toxicity, actives largely listed as cytotoxic. actives 2% (n = 360,000). AID 686971;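 also: 0% = DMSO wells and -100% = cell-free medium wells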
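In this qHTS, HT-1080 cells depleted of IDH1 are exposed for 48 h at 37 °C to compound titrations. Toxicity is scored from CellTiter-Glo luminescence, with DMSO as full viability and medium alone as none.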
KB-V1 cytotox: KB-V1 MDR subline cytotoxicity | KB-V1 MDR cells viability, CellTiter-Glo, 72 h | AID 1347076 | Potency, µM (titrated, usually from 46.1 µM), actives largely listed as cytotoxic | actives 3.4% (n = 400,000); also: % is scaled to controls: 0 for no effect and ±100 for the full control effect; nearly all actives have a fitted effect of over 60% in size
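Luminescent ATP read-out (CellTiter-Glo, 10 min) measures survival of drug-selected KB-V1 MDR cells after 72 h, 37 degrees C compound exposure. Medium: phenol-red-free DMEM, 10% FBS. Values from fitted concentration-response curves.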
An asterisk follows results filed as active; i = inactive; ? = inconclusive; · = no result shown; [ ] = remark or other dose. Calls follow the shape of the dose curve; as a rule, active = well fitted curve in the direction sought with a large enough effect; inconclusive = small, poorly fitted or top-dose-only effect, or another doubt; inactive = no such curve, though single readings can be large; an effect the other way counts as inactive or inconclusive. Potency is read from the fitted curve at half-maximal effect.

SMILES	HT1080NT lethal	HepG2 tox	KB-3-1 cytotox	TGFb SMAD3 inh	HT1080 IDH1KD tx	KB-V1 cytotox
COc1ccc(Nc2ncnc3c2nc2n3CCCC2)cc1Cl	·	-52%	·	?	·	·
O=C(NC(=S)N1CCN(c2ccccn2)CC1)c1ccccc1	13%	-1%	i	-24%	9%	?
Cc1ccc2nsnc2c1S(=O)(=O)N1CCN(CCc2ccccc2)CC1	-4%	-29%	?	-11%	-2%	12µM*
Cc1cc(NC(=O)CS(=O)c2cn(Cc3cccc(Cl)c3)c3ccccc23)no1 (centres undefined)	-19%	-8%	?	13µM*	?	i
CCc1nc2ccc(C(=O)NC3CCN(Cc4ccccc4)CC3)cn2c1N(C)Cc1cc2ccccc2s1	16µM*	-111%	?	?	?	10µM*
O=C1/C(=C/c2cccc([N+](=O)[O-])c2)CSc2ccc(Cl)cc21	20%	-2%	i	12%	13%	i
O=C(CN1C(=O)C2(SCC(=O)N2c2cccc(Cl)c2)c2ccccc21)NCCc1ccccc1 (centres undefined)	·	-20%	15µM*	11µM*	·	i
COc1ccc(CC(=O)Nc2sc3c(c2C(N)=O)CCCC3)cc1OC	-8%	7%	?	-12%	0%	13µM*
N=c1n(Cc2ccccc2)c2ccccc2n1CC(O)COc1ccc(Cl)cc1Cl (centres undefined)	29µM*	11µM*	?	?	12µM*	?
O=C(c1cc(N2C(=O)C3C4CCC(C4)C3C2=O)ccc1Cl)N1CCCCCC1 (centres undefined)	5%	-2%	i	15%	9%	i
COc1cccc(CNC(=O)c2c(C)nn(-c3ccc(F)cc3)c2-n2cccc2)c1	·	-17%	i	3%	·	9.2µM*
CCCCN(CCCC)C(=S)N/N=C/c1c(C)[nH]n(-c2ccccc2)c1=O	?	-21%	?	?	6.5µM*	i
Cc1cc(Cl)c(OCCOCCN2CCCCC2)c(Br)c1	11%	2%	i	1%	8%	i
CN(C)CCCN(C(=O)c1ccco1)c1nc2ccc(Br)cc2s1	23µM*	-72%	i	0%	21µM*	i
COc1ccc(OC)c2c1C(=O)C(Cl)=C(Cl)C2=O	?	-103%	5.8µM*	3.2µM*	3.3µM*	5.2µM*
COc1cccc(N2CCN(Cc3nc4ccccc4c(=O)[nH]3)CC2)c1	-1%	-1%	i	37%	2%	i
CCC12CN3CC(C)(CN(C1)C3c1ccccc1C)C2=O (centres undefined)	·	6%	i	-25%	·	i
COc1ccc(OC)c(S(=O)(=O)Nc2ccc(C)c(C)c2)c1	-6%	-14%	i	-1%	?	i
CC(=O)c1ccc(OCC(=O)Nc2cccc(S(=O)(=O)N3CCCC3)c2)cc1	16µM*	-6%	i	-6%	-17%	?
Cc1cc2c(cc1C)C(c1cccc(F)c1)CC(=O)N2 (centres undefined)	-17%	-3%	?	-26%	-22%	?
CCOC(=O)/C=C1\SCC(=O)N1CC(=O)NC(C)c1ccccc1 (centres undefined)	-7%	-2%	i	-13%	-1%	i
Cc1cccc(N2CCN(C(=S)c3ccc(-c4ccccc4[N+](=O)[O-])o3)CC2)c1	?	1%	16µM*	?	?	?
CCn1cc(C(=O)N2CCN(c3cccc(C(F)(F)F)c3)CC2)c2cc(OC)c(OC)cc2c1=O	·	-27%	i	?	·	i
O=C(Nc1ccc(C(F)(F)F)cc1)C1CCCN1S(=O)(=O)c1cccc2cccnc12 (centres undefined)	?	-30%	23µM*	?	?	4.6µM*
COc1ccc(OC)c(NC(=O)c2c(N3CCCC3=O)c3cc(OC)ccc3n2C)c1	·	-27%	i	5%	·	i
SMILES	HT1080NT lethal	HepG2 tox	KB-3-1 cytotox	TGFb SMAD3 inh	HT1080 IDH1KD tx	KB-V1 cytotox
Cc1ccc(-c2nn3c(-c4ccc(C)cc4)nnc3c3ccccc23)cc1	·	2%	·	7%	·	·
Cc1ccc(NC(=O)c2cc(S(=O)(=O)N3CCCCC3)cs2)cc1	?	-21%	?	-28%	-4%[9.24 µM]	15µM*
COc1ccc(N2CCN(C(=O)c3cccc(N4C(=O)C5C6C=CC(C6)C5C4=O)c3)CC2)cc1 (centres undefined)	2%	-1%	i	-6%	3%	i
CCN1CCN(C(c2ccc(F)cc2)c2c(O)cc(C)n(CCOC)c2=O)CC1 (centres undefined)	·	5%	i	37%	·	i
Cc1cccc(C)c1Nc1sc(C(=O)c2ccccc2)c(N)c1C(=O)Nc1ccc(F)cc1	·	-57%	i	11µM*	·	?
COc1cc(NC(=O)c2cccc(COCC(F)(F)C(F)F)c2)cc(OC)c1OC	2%	-2%	?	-1%	-6%	?
CC[n+]1c(/C=C(\C)OC)sc2ccccc21	20%	1%	i	-1%	11%	i
COc1cc(CNC(C)(C)CO)cc(Br)c1OCc1ccccc1	?	5%	i	14%	?	i
O=C(Cn1cnc2c(cnn2-c2ccc(Cl)cc2)c1=O)N1CCN(c2ccccc2)CC1	?	-9%	i	-22%	?	5.2µM*
Nc1c(C(=O)Nc2ccccc2F)sc2nc3c(cc12)CCCCCC3	·	7%	13µM*	0%	·	6.5µM*
Cc1ccc(C)c(S(=O)(=O)N2CCN(C(=O)c3ccc(OCc4c(C)noc4C)cc3)CC2)c1	-3%	14µM*	i	-20%	-9%	?
CCC[n+]1c2ccccc2cc2ccccc21	16µM*	-49%	?	?	?	21µM*
Cc1nn(CC(=O)NC2CCCCC2)c(=O)c2cc3cc(F)ccc3n12	·	-7%	i	-4%	·	?
CCOC(=O)C1(Cc2ccc(Cl)cc2)CCN(C(=O)CCc2ccncc2)CC1	-4%	-5%	i	-15%	-13%	4.1µM*
O=c1[nH]c(SCc2nc3c(cnn3-c3ccccc3)c(=O)[nH]2)nc2ccccc12	-21%	-13%	2.1µM*	4%	?	?
CCn1c(N2CCN(CC(=O)c3c(C)n(C)c4ccccc34)CC2)nc2c1c(=O)[nH]c(=O)n2C	-18%	-5%	i	0%	-14%	i
Cc1ccc(CN(C(=O)c2cc3ccccc3oc2=O)C2CCS(=O)(=O)C2)cc1 (centres undefined)	14%	3%	i	8%	-2%	15µM*
